About 30 (2%) of roughly 1,300 compounds were called active. Inconclusive results (about 10%) are left out. This is one part of a sample in which actives are shown more often than they occur. The call rests on the fitted dose curve; in most records, active means well fitted inhibition curve with a large enough effect; inconclusive means small, poorly fitted or top-dose-only effect; inactive means flat fitted curve, though single readings scatter.
Assay: qHTS for antagonists of the Thyroid Stimulation Hormone Receptor: Hit Validation in HTRF Activity in a Luteinizing Hormone Receptor Cell Line
Settings: LHR-expressing cell line, cAMP HTRF, antagonist mode; series mostly up to 58 µM
Source text: The thyroid-stimulating hormone receptor (TSHR) is a member of the 7 trans-membrane-spanning receptor (7TMR) family of cell surface receptors. TSHR-mediated hyperthyroidism is important in thyroid pathology. The development of small molecule antagonists of TSHR may lead to therapeutic approaches for TSHR-mediated hyperthyroidism caused by constitutively activating mutations or stimulating auto-antibodies associated with Graves' disease. Graves' disease is the leading cause of hyperthyroidism and is caused by autoantibodies that stimulate TSHR (TsAbs) causing thyroid growth and unregulated overproduction of thyroid hormones and existing treatments have liabilities (agranulocytosis). In addition, TSHRs are known to be expressed in multiple extrathyroidal tissues including bone, brain, kidney, testis, fat and cells of the immune system but the role of the TSHR in these tissues is not clear. Therefore, TSHR antagonists/inverse agonists could be used as probes of extrathyroidal TSHR function. Finally, TSHR inverse agonists, which are a subclass of antagonists that inhibit agonist-independent (or basal or constitutive) TSHR signaling, could be used to inhibit TSH-independent signaling in patients with recurrent or metastatic thyroid cancer who are receiving thyroid hormone to suppress TSH.
In collaboration between scientist from the NCGC and the NIDDK, a miniaturized HTRF high-throughput screen was developed. It's a cell based assay, where an anti cAMP antibody contains a fluorescent cryptate tag (excitation 337 nm; emission 620 nm) and the acceptor is cAMP-d2 (excitation 620 nm; emission 665 nm). When antibody and cAMP-d2 interact and are excited by a 337 nm light, a FRET occurs resulting in emission at 665 nm. The assay is competition between cAMP-d2 and cAMP (from the cell lysate). The homogeneous protocol allows for one step dispense after stimulation that is automation friendly. In order to confirm specificity of the compounds to the TSHR, a confirmatory assay was conducted on a similar family member, the Luteinizing Hormone (LH) receptor, transfected into a HEK 293 cell line, using an orthogonal detection technology to measure cAMP stimulation: antibody-based Homogeneous Time Resolved Fluorescence (HTRF).
NIH Chemical Genomics Center [NCGC]
NIH Molecular Libraries Probe Centers Network [MLPCN]
Assay Provider: Marvin Gershengorn, NIDDK
Homogeneous Time Resolved Fluorescence (HTRF) cAMP Assay. HEK 293 cells stably transfected with a vector containing the LH receptor and maintained under hygromycin selection were obtained from the laboratory of Dr. Marvin Gershengorn. Compounds were assayed using a HTRF cAMP detection kit (Cisbio) on the LH receptor transfected cell line. Briefly, 750 cells were plated in 2.5 ul/well of complete media (DMEM containing 10 % FCS, and 100 uM RO 20-1724) in 1536 well solid bottom white plates and 23 nl/well compound in DMSO solution or controls was added. Following 30 minute incubation at room temperature, 2.5 ul/well of labeled d2 cAMP and 2.5 ul/well of anti-cAMP antibody (both diluted 1:20 in lysis buffer) were added to each well using a flying reagent dispenser (Aurora Discovery, San Diego) . Plates were measured using the Envision plate reader (PerkinElmer, Boston, MA) with excitation at 330 nm and emissions of 615 nm and 660 nm.
Potency means the concentration at half of the fitted maximal effect.

Potency, active:
O=C1C=CC(=O)N1CCCCCCN1C(=O)C=CC1=O 33.8 µM
Cc1cccc(N(C(=O)c2nsc(Cl)c2Cl)C(C(=O)NC2CCCC2)c2ccc(O)cc2)c1C (stereo not drawn) 12 µM
O=[N+]([O-])c1c(Nc2cccc(O)c2)cc(Cl)c2nonc12 30.1 µM
COc1cccc(N2CCN(c3ncnc4c3cnn4-c3ccc(C)cc3C)CC2)c1 33.8 µM
COc1ccc(CCNC2=C(Cl)C(=O)N(CCc3ccc(OC)c(OC)c3)C2=O)cc1OC 37.9 µM
CC(C)(C)OC(=O)NCCCCCc1cn([C@@H](CO)C(=O)NCCCCCCCCCCC(=O)N2CCN(C(=O)OC(C)(C)C)CC2)nn1 37.9 µM
CCC1CCCCN1S(=O)(=O)c1ccc(NC(=O)c2nc(S(C)(=O)=O)ncc2Cl)cc1 (stereo not drawn) 30.1 µM
COc1ccc(NC(=O)/C(Cl)=C(/Cl)S(=O)Cc2ccccc2Cl)cn1 (stereo not drawn) 37.9 µM

Potency, inactive:
O=C(Nc1ncc(S(=O)(=O)c2ccc([N+](=O)[O-])cc2)s1)c1ccccc1F
COc1cc(C(C(=O)NCc2ccccc2)N(C(=O)c2snc(C(N)=O)c2N)C2CCCC2)cc(OC)c1OC (stereo not drawn)
CCCC(=NC(C)CC)C1=C(O)CC(c2ccccc2)CC1=O (stereo not drawn)
O=S(=O)(Nc1cc(Cl)ccc1-n1cncn1)c1cc(Br)ccc1Br
O=C(OCn1ncc(Cl)c(Cl)c1=O)c1ccccc1Cl
Clc1ccccc1CN(Cc1ccccc1)c1ncnc2nc[nH]c12
COc1ccc(CCNC2=C(Cl)C(=O)N(CCc3ccccc3)C2=O)cc1OC
N#C/C(=N\Nc1ccc(Cl)c(Cl)c1)C(=O)C1CC1
COc1ccc(CNC(=O)Cn2nc(Cc3cccnc3)c3ccccc3c2=O)cc1
O=C(Nc1ncc(S(=O)(=O)c2ccc([N+](=O)[O-])cc2)s1)c1ccc2ccccc2c1
CC(C)(C)C(=O)NC(NC(=S)Nc1sc2c(c1C#N)CCCC2)C(Cl)(Cl)Cl (stereo not drawn)
c1ccc2c(CSc3ncnc4nc[nH]c34)cccc2c1
O=C(COC(=O)c1ccccc1C(=O)c1ccc(Cl)c([N+](=O)[O-])c1)NC1CCCCCC1
O=C(Nc1ccc(Oc2ccc(Cl)cc2)c(Cl)c1)c1cc(I)cc(I)c1O
COc1ccc(S(=O)(=O)Nc2ccc(C)cc2)cc1N(C)S(=O)(=O)c1ccc(Cl)cc1
Cc1cccc(OCC(=O)Nc2nc3ccc([N+](=O)[O-])cc3s2)c1C
O=C(Nc1cccc(Cl)c1)Nc1ccc(Br)cc1F
O=C1C(Cl)=C(Nc2ccc(O)cc2)C(=O)c2ccccc21
CN1CCN(C2=CC3=CC(=C(C#N)C#N)CCC3CC2)CC1 (stereo not drawn)
O=C(COC(=O)c1cc(S(=O)(=O)N2CCOCC2)c(Cl)cc1Cl)c1ccc[nH]1
CC1Cc2ccccc2N1C(=O)COC(=O)/C=C/c1ccc(F)cc1 (stereo not drawn)
COC(=O)c1ccc(NC(=O)Nc2ccc(F)c(Cl)c2)cc1
N#Cc1c(Cl)nsc1NC(=O)c1ccccc1
COc1ccc(CCNc2ncnc3c2[nH]c2cc(OC)c(OC)cc23)cc1OC
CN(C)c1ccc(NC(=S)c2ccc3ccccc3n2)cc1
COc1ccc(OC)c(NC(=O)CSc2ncnc3c2cnn3-c2ccccc2Cl)c1
CC(=O)c1ccc(N(C(=O)CNC(=O)c2ccco2)C(C(=O)NC2CCCC2)c2ccncc2)cc1 (stereo not drawn)
COC(=O)c1ccc(C2N=C(c3cccs3)CC(c3ccccc3O)N2)cc1 (stereo not drawn)
COc1ccc2cc(/C=C3\SC(=S)NC3=O)c(N3CCOCC3)nc2c1
O=C(Nc1ncc(S(=O)(=O)c2ccc([N+](=O)[O-])cc2)s1)c1cccc2ccccc12
CCOc1cc(N2CCOCC2)c(OCC)cc1NC(=O)c1cccc(S(=O)(=O)N2CCOCC2)c1
CC(C)Cc1nc2oc3c(Cl)ncnc3c2c2c1CCC2
Cc1nc(NCCc2ccccc2)c(C#N)c(C)c1[N+](=O)[O-]
COc1cc(/C=C(\C#N)c2ccccn2)ccc1OCc1ccc(Cl)cc1
O=C(NC1CCCCC1)C(c1cccs1)N(Cc1cccs1)C(=O)c1cccs1 (stereo not drawn)
O=C(Nc1cc(S(=O)(=O)N2CCCCC2)ccc1Cl)c1ccccc1NS(=O)(=O)c1ccc(F)cc1
CCOC(=O)N1CCN(C(=O)c2ccc3c(c2)N=C(CC)c2cc(C)ccc2S3)CC1
Cc1cccc(NC(=O)c2ccc(Cl)c(S(=O)(=O)N3CCc4ccccc43)c2)n1
CC1=NN(C(N)=S)C(=O)C1N=Nc1ccc(Cl)cc1Cl (stereo not drawn)
COc1ccc(-n2ncc3c(N(C)C4CCCCC4)ncnc32)cc1
O=C1CCCN1c1ccc(S(=O)(=O)Oc2ccc(Cl)cc2)cc1[N+](=O)[O-]
O=C(NC1C2CC3CC(C2)CC1C3)c1ccc2c(c1)OCO2 (stereo not drawn)
Cc1c(C(=O)NCc2ccc3c(c2)OCO3)sc2nc(-c3ccccc3)cn12
O=C(O)c1ccc(Cl)cc1Nc1nc2cc(Cl)ccc2o1
OCCSc1nnc(Nc2ccccc2)s1
COc1ccc(CNC(=O)C(C)OC(=O)c2cccs2)cc1 (stereo not drawn)
CSc1nc(-c2ccc(Cl)cc2Cl)[nH]c(=O)c1C#N
CCOC(=O)CCCCCC(=O)Nc1ccc2c(c1)CC(=O)N([C@H](C)CO)C[C@@H](C)[C@H](CN(C)Cc1ccc3c(c1)OCO3)O2
O=C(O)/C=C/c1ccc(S(=O)(=O)Nc2ccccc2C(=O)Nc2ccc(F)cc2)cc1
C/C(=N\Nc1cc(C)nc(-c2ccccc2O)n1)c1ccccc1
COc1cc(NC(=O)Cn2nc(C(F)(F)F)c(Br)c2C)cc([N+](=O)[O-])c1
O=S1(=O)C=C(Sc2nc3cc(Cl)ccc3o2)c2ccccc21
Nc1nc(SCC(=O)C23CC4CC(CC(C4)C2)C3)n[nH]1
Cc1ncsc1CCOC(=O)C1C2CC3CC(C2)CC1C3 (stereo not drawn)
O=S(=O)(Nc1cccnc1)c1ccc(C2CCCCC2)cc1

Source: PubChem BioAssay AID602293 (National Center for Advancing Translational Sciences (NCATS), 2012)
